Results reported in PubChem BioAssay (Tox21).
Inconclusive results are not listed. Active and inactive are the calls of the source. The call rests on the fitted dose curve.

Assays:
[1] = target: Acetylcholinesterase (Homo sapiens) (UniProt P22303); test: Acetylcholinesterase (AChE) small molecule antagonists: colormetric cell-based qHTS assay (AID 1347395); further: nearly all actives have a fitted effect of over 30% in size
Outline: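 In this cell-based qHTS, attached SH-SY5Y cells were treated with test chemicals for 30 min, after which acetylthiocholine hydrolysis was followed by DTNB colour development over 90 min at 37 C.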

[2] = target: Acetylcholinesterase (Homo sapiens) (UniProt P22303); test: Acetylcholinesterase (AChE) small molecule antagonists: enzyme-based qHTS assay (AID 1347397); conditions: Potency: AChE enzyme activity inhibition; outcome: AChE enzyme activity inhibition; further: nearly all actives have a fitted effect of over 55% in size
Outline: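 First, recombinant human AChE (50 mU/mL as dispensed) received test compound or DMSO. Second, plates stood 30 min at room temperature. Third, DTNB and acetylthiocholine were added, followed by 10 min at room temperature and colorimetric detection.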

[3] = target: Acetylcholinesterase (Homo sapiens) (UniProt P22303); test: Acetylcholinesterase (AChE) small molecule antagonists: fluorescence cell-based qHTS assay (AID 1347398); conditions: Potency: AChE activity; outcome: AChE activity; further: nearly all actives have a fitted effect of over 50% in size
Outline: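 Homogeneous quantitative HTS format. SH-SY5Y cells seeded at 2,000 per well settle overnight at 37 C. Compound pretreatment runs 30 min (37 C, 5% CO2); substrate/probe mix then reacts 40 min at RT before reading 490/520 nm.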

[4] = target: Acetylcholinesterase (Homo sapiens) (UniProt P22303); test: Acetylcholinesterase (AChE) small molecule antagonists: enzyme-based qHTS assay with human liver microsomes (AID 1347399); conditions: Potency: qHTS inhibition; outcome: qHTS inhibition; further: nearly all actives have a fitted effect of over 60% in size
Outline: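 Recombinant human AChE (50 mU/mL in the enzyme mix) and human liver microsomes (0.25 mg/mL final) were preincubated with compound and NADPH (0.25 mg/mL final) for 30 min at 37 C. Acetylthiocholine/DTNB was then added; thiocholine was read colorimetrically after 10 min at room temperature.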

Measured: Potency

Sequence of Acetylcholinesterase (Homo sapiens) (P22303 whole entry, looked up): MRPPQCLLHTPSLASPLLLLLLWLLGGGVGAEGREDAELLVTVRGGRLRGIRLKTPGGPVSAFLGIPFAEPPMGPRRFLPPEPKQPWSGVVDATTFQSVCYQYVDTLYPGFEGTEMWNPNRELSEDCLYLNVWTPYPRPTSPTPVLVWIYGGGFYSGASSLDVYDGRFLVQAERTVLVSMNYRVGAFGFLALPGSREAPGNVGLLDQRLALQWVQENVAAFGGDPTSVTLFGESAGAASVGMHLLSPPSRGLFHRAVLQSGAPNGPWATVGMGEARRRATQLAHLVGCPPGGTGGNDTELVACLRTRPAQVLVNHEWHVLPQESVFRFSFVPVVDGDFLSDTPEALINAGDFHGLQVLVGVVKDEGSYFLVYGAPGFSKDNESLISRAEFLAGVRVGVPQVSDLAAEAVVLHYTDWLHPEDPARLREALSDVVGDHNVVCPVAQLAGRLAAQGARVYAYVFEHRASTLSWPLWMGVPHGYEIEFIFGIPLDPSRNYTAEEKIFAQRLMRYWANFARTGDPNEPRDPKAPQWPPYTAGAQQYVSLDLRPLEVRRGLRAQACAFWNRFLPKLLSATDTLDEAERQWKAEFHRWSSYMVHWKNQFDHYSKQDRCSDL

FC(F)(F)C(F)(F)C(F)(F)C(F)(F)C(F)(F)C(F)(F)C(F)(F)C(F)(F)Br
inactive: all assays above

C=CS(=O)(=O)O
inactive: all assays above

COc1ccc(C(=O)Nc2nc3ccccc3c(NCc3ccccc3)c2C#N)cc1
inactive: all assays above

Cc1ccc(C(C)OC(=O)C2(C)CCC(C(=O)O)C2(C)C)cc1 (configuration not stated)
inactive: all assays above

CC(CC(=O)Cl)CC(C)(C)C (configuration not stated)
inactive: all assays above

CCCCOCCOC(=O)CCCCCCCCC(=O)OCCOCCCC
inactive: all assays above

COC(C)(C)CC(C)=O
inactive: all assays above

Nc1ccc2ccccc2c1S(=O)(=O)O
inactive: all assays above

C[Si]1(C)O[Si](C)(C)O[Si](C)(C)O1
inactive: all assays above

Cc1nc(C)c(C)nc1C
inactive: all assays above

CCCCOc1ccc(OCCCN2CCOCC2)cc1
inactive: all assays above

CCCCc1ccc2cccc(S(=O)(=O)O)c2c1
inactive: all assays above

CCCCCc1ccc(N)cc1
inactive: all assays above

CCC(C)NC(N)=O (configuration not stated)
inactive: all assays above

C=CC(=O)OCCn1c(=O)n(CCOC(=O)C=C)c(=O)n(CCOC(=O)C=C)c1=O
inactive: all assays above

Cc1ccc(N)nc1
inactive: all assays above

O=C(O)Cc1ccc(CCNS(=O)(=O)c2ccc(Cl)cc2)cc1
inactive: all assays above

C=CC(=O)[O-].C=CC(=O)[O-].[Zn+2]
inactive: all assays above

CS(C)=O
inactive: all assays above

O=C(O)[C@H](O)c1ccccc1
inactive: all assays above

COP(=O)(O)OP(=O)(O)OC
inactive: all assays above

C=C(C)C(=O)OCCOCC
inactive: all assays above

O/N=C/C=N/O
inactive: all assays above

COC(=O)C1=C(C)NC(C)=C(C(=O)OC(C)C)C1c1cccc2nonc12 (configuration not stated)
inactive: all assays above

CCCCCN(CCCCC)C(=O)C(CCC(=O)O)NC(=O)c1ccc(Cl)c(Cl)c1 (configuration not stated)
inactive: all assays above

O=S(=O)(O)CCN1CCN(CCO)CC1
inactive: all assays above

CCOC(=O)C(=O)c1csc(NC=O)n1
inactive: all assays above

CC1(C)OC(=O)Nc2ccc(Br)cc21
inactive: all assays above

C(=C\c1ccccc1)/c1ccccc1
inactive: all assays above

O=C(CS)OCCOC(=O)CS
inactive: all assays above

Nc1ccnc(=O)[nH]1
inactive: all assays above

C[C@@]12CCC[C@H]1[C@@H]1CC[C@H]3C[C@@H](O)CC[C@]3(C)[C@H]1CC2
inactive: all assays above

CCCCCCCCSCc1cc(C)c(O)c(CSCCCCCCCC)c1
inactive: all assays above

O=C(Oc1cccc2cccnc12)c1ccccc1
inactive: all assays above

Nc1ccc(C(=O)OCCCOC(=O)c2ccc(N)cc2)cc1
inactive: all assays above

Nc1ccc(Cl)c([N+](=O)[O-])c1
inactive: all assays above

C#C[C@]1(O)CC[C@H]2[C@@H]3CCc4cc(OC5CCCC5)ccc4[C@H]3CC[C@@]21C
inactive: all assays above

CCNC(=O)C(C)OC(=O)Nc1ccccc1 (configuration not stated)
inactive: all assays above

O=C(O)CCN(C1(C(=O)NO)CCCC1)S(=O)(=O)c1ccc(Oc2ccc(F)cc2)cc1
inactive: all assays above

Nc1ccc(C(=O)O)c(O)c1
inactive: all assays above

Cc1ccc(NC(N)=O)cc1
inactive: all assays above

CCCCC(CC)CNCC(CC)CCCC (configuration not stated)
inactive: all assays above

C=CCOc1c(Br)cc(Br)cc1Br
inactive: all assays above
